About 83,000 compounds went through this panel and 20% of them were active in at least one assay; those are over-represented in the sample as a whole.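 Treatment: one concentration, 48 hours, 96-well format. Scoring: percent growth, with anything below 10 considered active.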 A number with no mark means an inactive call. Active and inactive are the calls of the source.
Columns and labels:
Assay in all cases: NCI-60 one-dose screen, 48 h (100 = growth as untreated, 0 = no growth, -100 = all killed)
Details in all cases: 10 µM unless noted
[1] = system: T-47D breast
[2] = system: BT-549 breast
[3] = system: MDA-MB-435 melanoma
[4] = system: SW-620 colon
[5] = system: MCF7 breast
[6] = system: HCT-116 colon
[7] = system: HCC-2998 colon
[8] = system: KM12 colon

`CCCCCc1ccc(S(=O)(=O)Nc2cccc(-c3csc(NC(=O)CN4CCN(C)CC4)n3)c2)cc1` was tested, and the growth [1] was 67.2%, the growth [2] was 93.4% and the growth [3] was 45.3%. For the same compound, the growth [4] was 46.5%, the growth [5] was 26.2% and the growth [6] was 16.9%. For the same compound, the growth [7] was 14.8% and the growth [8] was 65.8%.
Work on `COc1ccc(/C=C(\C#N)C(=O)N2c3ccccc3Sc3ccc(SC)cc32)cc1F` yielded a growth [1] of 70.9%, a growth [2] of 104% and a growth [3] of 97.9%. For the same compound, the growth [4] was 95.2%, the growth [5] was 95.9% and the growth [6] was 91.2%. The growth [7] was 90.5% and the growth [8] was 95.3%.
Work on `ClC(Cl)c1nc(-c2ccco2)n2nc(-c3ccccc3)cc2n1` yielded a growth [1] of 32.8%, a growth [2] of 87.7% and a growth [3] of 24.9%. The growth [4] was 8.35% (active), the growth [5] was 1.38% (active) and the growth [6] was 2.94% (active). For the same compound, the growth [7] was -53.5% (active) and the growth [8] was -27.4% (active).
With `NC(N)=Nc1ccc(Oc2cccc(Nc3ccc(Br)c(C(F)(F)F)c3)c2)cn1` the growth [1] was 12.9%, the growth [2] was -2.65% (active) and the growth [3] was -89.1% (active). For the same compound, the growth [4] was -79% (active), the growth [5] was -56.8% (active) and the growth [6] was -64.8% (active). The growth [7] was -85.6% (active) and the growth [8] was -72.5% (active).
Compound `Cc1ccc(CSc2nc(-c3ccc(Cl)cc3)c(C#N)c(N3CCNCC3)n2)cc1` has a growth [1] of 88.8%, a growth [2] of 91% and a growth [3] of 81.2%. For the same compound, the growth [4] was 83%, the growth [5] was 58.5% and the growth [6] was 66.9%. It also gave a growth [7] of 87.2% and a growth [8] of 84.7%.
With `COc1cc(/C=C2\C(=O)Nc3ccccc32)ccc1OCc1ccc(Cl)cc1` the growth [1] was 107%, the growth [2] was 109% and the growth [3] was 106%. For the same compound, the growth [4] was 96.6%, the growth [5] was 69.5% and the growth [6] was 86.9%. It also gave a growth [7] of 123% and a growth [8] of 99.6%.
For `Nc1ncc(-c2ccc3ncnc(N4CCc5cc(F)c(F)cc54)c3c2)cn1`, the growth [1] was 4.14% (active), the growth [2] was 12.3% and the growth [3] was 30.2%. The growth [4] was 54.4%, the growth [5] was 14.4% and the growth [6] was 28.9%. For the same compound, the growth [7] was 31.9% and the growth [8] was 45.3%.
For `Cc1ccc2sc3c(c2c1)OC(N)=C(C#N)C3c1ccc(Cl)cc1` (stereo not given), the growth [1] was 56.6%, the growth [2] was 26.3% and the growth [3] was -10.7% (active). For the same compound, the growth [4] was 63.4%, the growth [5] was 13.8% and the growth [6] was 88%. It also gave a growth [7] of 84.8% and a growth [8] of 45.5%.
With `CCO/C=N/C1=C(C#N)C(c2ccc(F)cc2)c2sc3c(CC)cccc3c2O1` (stereo not given) the growth [1] was 42.7%, the growth [2] was 27.7% and the growth [3] was -12.9% (active). For the same compound, the growth [4] was 30.1%, the growth [5] was 14.8% and the growth [6] was 16.2%. It also gave a growth [7] of 15.6% and a growth [8] of 14.8%.
In the case of `CCCCCc1ccc(S(=O)(=O)Nc2cc(-c3csc(NC(=O)CN4CCN(C)CC4)n3)ccc2OC)cc1`, the growth [1] is reported as -24.3% (active), the growth [2] is reported as 87.7% and the growth [3] is reported as -84.1% (active). For the same compound, the growth [4] was -26.9% (active), the growth [5] was -63.8% (active) and the growth [6] was -70.8% (active). The growth [7] was -50.2% (active) and the growth [8] was 25.8%.
For `CCCCNNC(=O)c1ccc(-c2cccc(F)c2F)cc1`, the growth [1] was 3.16% (active), the growth [2] was 58.6% and the growth [3] was 25.4%. The growth [4] was 20.7%, the growth [5] was 15.9% and the growth [6] was 13.9%. For the same compound, the growth [7] was 37.9% and the growth [8] was 44.6%.
In the case of `N#Cc1cccc(CN2CCC3=C(C2)C(=O)N(Cc2ccc(Cl)cc2)C2=NCCN23)c1`, the growth [1] is reported as 23.7%, the growth [2] is reported as 45.4% and the growth [3] is reported as 19.9%. The growth [4] was 33%, the growth [5] was 14.1% and the growth [6] was 19.6%. For the same compound, the growth [7] was 17.6% and the growth [8] was 40.9%.
For `CN1CCN(Cc2ccc(NC(=O)c3cncc(C#Cc4cnc5ccc(OCC(C)(C)O)nn45)c3)cc2C(F)(F)F)CC1`, the growth [1] was -17.6% (active), the growth [2] was -20.1% (active) and the growth [3] was -86.8% (active). The growth [4] was -16.1% (active), the growth [5] was -66.3% (active) and the growth [6] was -51% (active). For the same compound, the growth [7] was -34.3% (active) and the growth [8] was 1.72% (active).
`CCn1c(SCC(=O)Nc2cccc(C(=O)/C=C/c3ccc(Br)cc3)c2)nc2ccccc2c1=O` was tested, and the growth [1] was 90.7%, the growth [2] was 85.7% and the growth [3] was 99.2%. For the same compound, the growth [4] was 80.9%, the growth [5] was 21.5% and the growth [6] was 28.4%. For the same compound, the growth [7] was 95.3% and the growth [8] was 96.5%.
For `O=S(=O)(NCCCNc1nccc(-c2[nH]c(-c3ccccc3)nc2-c2ccc(Cl)c(O)c2)n1)c1cccc2ccccc12`, the growth [1] was 21.9%, the growth [2] was 46% and the growth [3] was 16.6%. The growth [4] was 34.1%, the growth [5] was 16.4% and the growth [6] was 16.3%. It also gave a growth [7] of 70% and a growth [8] of 21.5%.
Work on `O=C(CNc1nc(-c2cccc([N+](=O)[O-])c2)cs1)Nc1cccc(Cl)c1` yielded a growth [1] of 100%, a growth [2] of 91.7% and a growth [3] of 105%. For the same compound, the growth [4] was 105%, the growth [5] was 91.3% and the growth [6] was 112%. It also gave a growth [7] of 115% and a growth [8] of 100%.
Compound `O=C(CCn1c[n+](CC(=O)c2ccc(F)cc2)c2ccccc21)Nc1cccc2cccnc12` has a growth [1] of 53.9%, a growth [2] of 69.9% and a growth [3] of 79%. For the same compound, the growth [4] was 92.3%, the growth [5] was 68% and the growth [6] was 53.1%. It also gave a growth [7] of 87% and a growth [8] of 76%.
`O=C(Nc1ccc(F)c(F)c1)c1cc(-c2ccc(F)cc2F)ccc1O` was tested, and the growth [1] was 3.6% (active), the growth [2] was -1.22% (active) and the growth [3] was 1.2% (active). For the same compound, the growth [4] was 12.3%, the growth [5] was 0.642% (active) and the growth [6] was 6.45% (active). For the same compound, the growth [7] was 15.5% and the growth [8] was 0.724% (active).
Compound `O=C1CCCc2nc(Nc3ccc(S(=O)(=O)Nc4ccc([N+](=O)[O-])cc4)cc3)ncc21` has a growth [1] of 105%, a growth [2] of 117% and a growth [3] of 104%. For the same compound, the growth [4] was 102%, the growth [5] was 95.2% and the growth [6] was 108%. For the same compound, the growth [7] was 110% and the growth [8] was 98.3%.
`CN(C)CCCOc1ccc2c(c1)CN(C(=O)c1cc(C(=O)N3Cc4cccc(F)c4C3)ccc1O)C2` was tested, and the growth [1] was 100%, the growth [2] was 125% and the growth [3] was 103%. It also gave a growth [4] of 105%, a growth [5] of 83.2% and a growth [6] of 106%. It also gave a growth [7] of 114% and a growth [8] of 106%.
With `CCOC(=O)c1c(Nc2ccccc2)nn2c(-c3ccc(OC)cc3)ccnc12` the growth [1] was 75.1%, the growth [2] was 127% and the growth [3] was 90.4%. The growth [4] was 95.1%, the growth [5] was 89.9% and the growth [6] was 71.7%. It also gave a growth [7] of 95.7% and a growth [8] of 73.9%.
With `NC(N)=Nc1ccc(Oc2cccc(Nc3cccc(C(F)(F)F)c3)c2)cn1` the growth [1] was 37.3%, the growth [2] was 61.2% and the growth [3] was -20.6% (active). The growth [4] was -79.1% (active), the growth [5] was -69.1% (active) and the growth [6] was -76.8% (active). The growth [7] was -91.9% (active) and the growth [8] was -82.8% (active).
With `COc1cc(C2N=C(NNc3ccccc3)NC(C)=C2C(C)=O)ccc1O` (stereo not given) the growth [1] was 83.9%, the growth [2] was 123% and the growth [3] was 92.5%. It also gave a growth [4] of 82.1%, a growth [5] of 88.7% and a growth [6] of 95.1%. It also gave a growth [7] of 98.9% and a growth [8] of 95.6%.
With `CS(=O)(=O)c1ccc(-c2nn(-c3ccccc3)cc2/C=N/NC(=O)c2nc(N)n[nH]2)cc1` the growth [1] was 101%, the growth [2] was 103% and the growth [3] was 91.9%. It also gave a growth [4] of 88.4%, a growth [5] of 88.3% and a growth [6] of 94.8%. It also gave a growth [7] of 117% and a growth [8] of 94.7%.
In the case of `CCOC(=O)c1c(Nc2ccccc2)nn2c(-c3cccs3)ccnc12`, the growth [1] is reported as 79.2%, the growth [2] is reported as 109% and the growth [3] is reported as 87.5%. The growth [4] was 88.7%, the growth [5] was 90.5% and the growth [6] was 78%. The growth [7] was 100% and the growth [8] was 82.1%.
For `O=S(=O)(NCCNc1nccc(-n2cnc3ccccc32)n1)c1ccc(Br)cc1`, the growth [1] was 59.1%, the growth [2] was 115% and the growth [3] was 108%. For the same compound, the growth [4] was 110%, the growth [5] was 78.4% and the growth [6] was 99.8%. It also gave a growth [7] of 103% and a growth [8] of 85.4%.
`Nc1nc(N)c2c(n1)NC(c1ccc(C(F)(F)F)cc1)CC(c1ccc(Nc3nc(NCCO)nc(N4CCOCC4)n3)cc1)=N2` (stereo not given) showed a growth [1] of 62.7%, a growth [2] of 76.3% and a growth [3] of 65.9%. For the same compound, the growth [4] was 56.7%, the growth [5] was 33.7% and the growth [6] was 35.8%. For the same compound, the growth [7] was 86.4% and the growth [8] was 51.2%.
`CC1=CC(=O)C2=C(C)CC(OC(=O)CCc3ccccc3)[C@@H]3[C@H](OC(=O)[C@@H]3C)[C@@H]12` (stereo not given in full) showed a growth [1] of 96.5%, a growth [2] of 98.9% and a growth [3] of 93.3%. For the same compound, the growth [4] was 96.7%, the growth [5] was 83.9% and the growth [6] was 69.2%. The growth [7] was 102% and the growth [8] was 91.2%.
`C=C(C=O)[C@@H]1CC[C@]2(C)[C@H](CC=C3[C@H]4[C@@H](C)[C@H](C)CC[C@]4(C(=O)OC)CC[C@]32C)[C@@]1(C)CCC#N` was tested, and the growth [1] was 22.4%, the growth [2] was 12% and the growth [3] was -7.24% (active). The growth [4] was 0.12% (active), the growth [5] was -20.1% (active) and the growth [6] was -57.8% (active). For the same compound, the growth [7] was -48.8% (active) and the growth [8] was -4.32% (active).
For `Cc1ccc2sc3c(c2c1)OC(N)=C(C#N)C3c1cccc(F)c1` (stereo not given), the growth [1] was 35.5%, the growth [2] was -6.44% (active) and the growth [3] was -28.6% (active). The growth [4] was 15.2%, the growth [5] was 15.2% and the growth [6] was -24.6% (active). For the same compound, the growth [7] was 6.17% (active) and the growth [8] was 2.9% (active).
